The values below come from PubChem BioAssay (NCATS).

In assay [1] the target is alpha-glucosidase (Oryza sativa, rice) (UniProt Q653V4). Briefly: Counterscreen for Glucocerebrosidase Inhibitors: qHTS Assay for Rice alpha-Glucosidase at pH 5.0 (AID 997).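 Also: 0% = full activity with enzyme and -100% = basal without enzyme.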 An outline of the steps: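 Rice alpha-glucosidase (4 nM final) with 400 uM 4-methylumbelliferyl-alpha-D-glucopyranoside in citrate buffer pH 5.0, 20 min at room temperature, stopped at pH 10; fluorescence 365/440 nm, compounds 0.7 nM–77 uM, AC50 from Hill fits.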
A general note: The purpose of a counterscreen is to sort out artefacts and off-target activity.

Assay [2] is described as follows: Validation of Assay for Modulators of Lamin A Splicing (AID 1459; active = well fitted curve in the direction sought with a large enough effect in the signal ratio; the % refers to the signal ratio;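 also: cells exposed to compound for two days before reading; 0% is about no effect; ratio rise marks activators and ratio drop marks inhibitors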). Put shortly: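 HeLa S3 lamin A-EGFP/DsRed2 stable clone, 600 cells/well, Opti-MEM 2% FBS; compounds by pin tool; 48 hrs, 37 °C/5% CO2; Acumen 488 nm scan, objects 10-100 um; GFP/RFP intensity ratio.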
The nature of assay [3]: qHTS Assay for Lipid Storage Modulators (AID 1519; calls by dose curve; as to activity change, negative = inhibition: % is scaled to controls: 0 for no effect and ±100 for the full control effect). The following applies: Drosophila S3 cells, BODIPY lipid droplet/cell ratio, laser cytometry, cells loaded with oleic acid; for activity change, negative = inhibition: at 57.5 µM (top of the series). An outline of the steps: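 Cells seeded at 5,000 per well were treated with compounds over a concentration series and loaded with oleic acid (400 uM, as added). Lipid droplet fluorescence (488 nm excitation, 500-530 nm channel) was read by laser-scanning cytometry and normalized to 20 uM Triacsin C.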
In general terms: Quantitative high-throughput screening tests each substance at several concentrations.

Assay [4] in a line: Counterscreen for APE1 Inhibitors: Fluorescent Dye Displacement Validation Assay (AID 1707).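 Also: plate controls were ThO with dsDNA and no compound for no effect and ThO without dsDNA for full effect.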 Put shortly: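 ThO 250 nM + dsDNA 50 nM (THF abasic site, 5'-TAMRA), Tris-HCl pH7.5/50mM NaCl/2 mM MgCl2/0.01% Tween-20; compounds pin-transferred; ex 480/em 540 nm endpoint. Neutral = no compound; no-DNA ThO wells = negative control.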
The nature of assay [5]: qHTS for differential inhibitors of proliferation of Plasmodium falciparum line 7G8 (AID 1815).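 Also: parasite growth measured after three days of incubation.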 Also: potency is read from the fitted curve at half-maximal effect.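 As to activity change, negative = inhibition: plate controls were vehicle wells for no effect and reference inhibitor wells for full effect.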
Assay [6] is described as follows: qHTS for differential inhibitors of proliferation of Plasmodium falciparum line GB4 (AID 1816).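 Also: parasite growth measured after 72 h incubation.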 Also: potency is read from the fitted curve at half-maximal effect.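 As to activity change, negative = inhibition: 0% = vehicle DMSO and -100% = reference inhibitor.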 The note with it: Potency: Plasmodium falciparum GB4 proliferation inhibition.
Assay [7] can be described thus: qHTS for differential inhibitors of proliferation of Plasmodium falciparum line 3D7 (AID 1876). Also: potency is read from the fitted curve at half-maximal effect.
The nature of assay [8]: qHTS for differential inhibitors of proliferation of Plasmodium falciparum line D10 (AID 1877).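 Also: parasites grown with compound for 72 h before DNA staining.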 Also: potency is read from the fitted curve at half-maximal effect.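 As to activity change, negative = inhibition: plate controls were vehicle wells for no effect and reference inhibitor wells for full effect.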
Assay [9] is described as follows: qHTS for differential inhibitors of proliferation of Plasmodium falciparum line Dd2 (AID 1882).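 Also: compound exposure of 72 h on infected erythrocytes; plate controls were DMSO vehicle for no effect and 0.29 µM artemisinin for full effect; nearly all actives have a fitted effect of over 65% in size.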 The following applies: Potency: Plasmodium falciparum Dd2 proliferation inhibition. An outline of the steps: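 SYBR Green I DNA fluorescence read-out, ex 485/em 535 nm. Signals were normalized to 0.29 uM artemisinin and DMSO wells, then corrected using vehicle-only plates flanking each stack. Parasite growth ran 72 h in erythrocytes before lysis.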

The nature of assay [10]: qHTS for differential inhibitors of proliferation of Plasmodium falciparum line HB3 (AID 1886).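 Also: parasites grown with compound for 72 h before SYBR Green readout.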 Also: potency is read from the fitted curve at half-maximal effect.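 As to activity change, negative = inhibition: plate controls were vehicle for no effect and reference inhibitor for full effect.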 The following applies: Potency: Plasmodium falciparum HB3 proliferation inhibition.
Assay [11] addresses Ferritin light chain (Equus caballus) (UniProt P02791). Kind of assay: qHTS Validation Assay for Identification of Novel General Anesthetics (AID 2323). Also: % is scaled to controls: 0 for no effect and ±100 for the full control effect. An outline of the steps:
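Fluorescence at 535 nm (excitation 380 nm) reported loss of 1-AMA binding to horse-spleen apoferritin (10 uM) in PBS with 50% saturated 1-aminoanthracene, after 10 min room-temperature incubation with compound; values from Hill fits of normalized response.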

For assay [12], the target named is ATP-dependent DNA helicase Q1 (Homo sapiens) (UniProt P46063). Kind of assay: qHTS Validation Assay for Inhibitors of RecQ-Like Dna Helicase 1 (RECQ1) (AID 2353). Also: potency is read from the fitted curve at half-maximal effect.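 As to activity change, negative = inhibition: plate controls were DMSO vehicle for no effect and enzyme-free control for full effect.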 An outline of the steps: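 50 nM RECQ1T1 preincubated 15 min with compound in Tris pH 8.0 buffer with MgCl2, DTT, Tween-20 and 2.5 ug/ml poly(dI-dC); started with 200 nM TAMRA/BHQ-2 forked duplex and 2 mM ATP. Unwinding read as fluorescence (525/598 nm), two reads 2 h apart.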
ATP-dependent DNA helicase Q1 (Homo sapiens), sequence (P46063 whole entry, looked up): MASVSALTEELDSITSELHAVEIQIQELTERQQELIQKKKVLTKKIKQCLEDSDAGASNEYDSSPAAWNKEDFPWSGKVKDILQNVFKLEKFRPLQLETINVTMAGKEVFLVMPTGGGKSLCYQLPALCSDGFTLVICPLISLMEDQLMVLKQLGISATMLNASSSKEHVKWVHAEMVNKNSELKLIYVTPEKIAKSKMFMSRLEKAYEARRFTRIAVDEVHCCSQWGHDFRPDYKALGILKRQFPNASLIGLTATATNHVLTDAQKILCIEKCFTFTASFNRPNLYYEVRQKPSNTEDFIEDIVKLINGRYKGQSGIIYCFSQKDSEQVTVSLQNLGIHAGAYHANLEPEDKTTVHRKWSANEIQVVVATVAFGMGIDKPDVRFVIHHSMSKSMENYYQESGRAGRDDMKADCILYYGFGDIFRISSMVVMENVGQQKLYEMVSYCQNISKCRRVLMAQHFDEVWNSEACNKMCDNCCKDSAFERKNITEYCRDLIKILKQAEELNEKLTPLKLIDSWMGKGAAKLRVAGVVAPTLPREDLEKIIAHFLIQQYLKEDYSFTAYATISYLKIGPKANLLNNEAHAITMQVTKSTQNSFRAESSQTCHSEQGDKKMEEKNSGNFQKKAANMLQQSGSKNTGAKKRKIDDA

The target in assay [13] is RecQ-like DNA helicase BLM (Homo sapiens) (UniProt P54132). Kind of assay: qHTS Validation Assay for Inhibitors of Bloom's syndrome helicase (BLM) (AID 2364).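 Also: plate controls were DMSO vehicle for no effect and enzyme-free control for full effect.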 Put shortly: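 50 nM BLM preincubated 15 min at room temperature with compound in pH 8.0 Tris buffer containing 2.5 ug/ml poly(dI-dC); started with 200 nM TAMRA/BHQ-2 forked duplex and 2 mM ATP (final). Unwinding read as TAMRA fluorescence increase, two reads 2 h apart.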
RecQ-like DNA helicase BLM (Homo sapiens), sequence (P54132 whole entry, looked up): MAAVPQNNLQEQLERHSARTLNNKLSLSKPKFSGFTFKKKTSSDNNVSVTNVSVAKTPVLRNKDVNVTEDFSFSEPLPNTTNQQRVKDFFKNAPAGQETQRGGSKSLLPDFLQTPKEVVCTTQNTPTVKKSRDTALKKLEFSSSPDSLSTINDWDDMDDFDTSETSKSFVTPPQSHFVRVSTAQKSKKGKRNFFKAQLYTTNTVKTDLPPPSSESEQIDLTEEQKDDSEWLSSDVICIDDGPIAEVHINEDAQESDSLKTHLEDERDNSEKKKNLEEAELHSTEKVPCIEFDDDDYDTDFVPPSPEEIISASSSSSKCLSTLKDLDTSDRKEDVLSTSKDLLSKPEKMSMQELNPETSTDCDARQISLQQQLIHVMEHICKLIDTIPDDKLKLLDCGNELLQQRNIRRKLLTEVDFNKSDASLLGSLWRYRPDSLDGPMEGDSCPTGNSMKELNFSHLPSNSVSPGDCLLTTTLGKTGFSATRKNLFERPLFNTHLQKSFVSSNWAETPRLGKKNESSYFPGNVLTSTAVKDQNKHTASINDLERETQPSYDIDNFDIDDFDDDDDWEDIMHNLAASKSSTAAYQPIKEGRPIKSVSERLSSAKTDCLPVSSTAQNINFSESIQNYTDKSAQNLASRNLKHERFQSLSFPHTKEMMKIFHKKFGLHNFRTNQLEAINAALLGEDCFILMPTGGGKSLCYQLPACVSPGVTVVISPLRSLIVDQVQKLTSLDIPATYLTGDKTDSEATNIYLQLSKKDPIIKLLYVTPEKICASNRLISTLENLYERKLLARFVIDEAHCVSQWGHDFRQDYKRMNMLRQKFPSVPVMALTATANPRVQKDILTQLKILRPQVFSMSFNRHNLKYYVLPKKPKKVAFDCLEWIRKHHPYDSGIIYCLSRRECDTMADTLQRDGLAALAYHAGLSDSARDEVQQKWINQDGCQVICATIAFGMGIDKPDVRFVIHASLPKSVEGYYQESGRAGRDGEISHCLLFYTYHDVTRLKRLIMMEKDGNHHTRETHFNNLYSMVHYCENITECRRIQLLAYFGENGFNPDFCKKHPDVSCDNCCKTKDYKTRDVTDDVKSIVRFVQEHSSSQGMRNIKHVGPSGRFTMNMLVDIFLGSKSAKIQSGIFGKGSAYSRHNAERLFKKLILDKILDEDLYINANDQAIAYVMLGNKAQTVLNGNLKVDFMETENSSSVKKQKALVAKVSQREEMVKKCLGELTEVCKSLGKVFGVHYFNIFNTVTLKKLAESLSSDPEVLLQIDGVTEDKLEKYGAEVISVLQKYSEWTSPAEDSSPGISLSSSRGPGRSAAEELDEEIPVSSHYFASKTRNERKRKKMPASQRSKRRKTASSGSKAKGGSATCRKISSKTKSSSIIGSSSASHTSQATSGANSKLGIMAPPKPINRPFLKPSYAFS

Assay [14] has as its target DNA repair nuclease/redox regulator APEX1 (Homo sapiens) (UniProt P27695). Briefly: qHTS Validation Assay for Inhibitors of the Human Apurinic/apyrimidinic Endonuclease 1 (APE1) (AID 1705; also: potency is read from the fitted curve at half-maximal effect;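 as to activity change, negative = inhibition: TAMRA fluorescence gain over two minutes as APE1 cuts a quenched THF abasic duplex; % is scaled to controls: 0 for no effect and ±100 for the full control effect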). An outline of the steps: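 qHTS, 1536-well. APE1 + cpd 15 min RT → 50 nM TAMRA/BHQ-2 THF-abasic dsDNA substrate → kinetic fluorescence, 3 reads/60 s; delta(read3−read1) = reaction progress. No-enzyme buffer = negative control.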

The target of assay [15] is Endonuclease 4 (Escherichia coli (strain K12)) (UniProt P0A6C1). Briefly: Counterscreen for APE1 Inhibitors: qHTS Validation Assay for Inhibitors of Endonuclease IV (AID 1708). Also: potency is read from the fitted curve at half-maximal effect. As to activity change, negative = inhibition: % is scaled to controls: 0 for no effect and ±100 for the full control effect. Put shortly: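 Cleavage of a quenched abasic-site DNA duplex (50 nM, 5'-TAMRA, 3'-BHQ-2) by 2 nM enzyme is followed as fluorescence increase. Compounds are preincubated with enzyme 15 min at room temperature before substrate addition.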

The nature of assay [16]: qHTS for differential inhibitors of proliferation of Plasmodium falciparum line W2 (AID 1883).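 Also: parasites grown with compound for 72 h before lysis and staining.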 Also: potency is read from the fitted curve at half-maximal effect.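 As to activity change, negative = inhibition: 0% = vehicle wells and -100% = control inhibitor wells.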 The following applies: Potency: Plasmodium falciparum W2 proliferation inhibition.
Assay [17] can be described thus: qHTS Assay for Modulators of Human Peripheral Myelin Protein 22 (PMP22) Expression/Activity (AID 1967; active = well fitted curve in the direction sought with a large enough effect in the signal ratio; the % refers to the signal ratio;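 also: 0% = untreated cells and 100% end not stated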). Put shortly:
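Luminescence ratio of Pmp22 promoter-driven green luciferase to EF-alpha-driven red luciferase, in engineered mouse MSC80 Schwann cells, served as read-out. Compounds were incubated 24h; untreated cells defined 0% Activity; curves were classified by r2, magnitude and activity.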

Setting [18] is: measured here: cell count channel max response.
[19] abbreviates: measured here: lipid channel max response.

Where “and” joins values, the source holds several entries; their conditions need not be identical. Equal entries are not always repeated. Records with an inconclusive call do not appear. Calls of active or inactive are those of the source. Unless noted, calls follow the shape of the dose curve; as a rule, active = well fitted curve in the direction sought with a large enough effect; inconclusive = small, poorly fitted or top-dose-only effect, or another doubt; inactive = no such curve, though single readings can be large; an effect the other way counts as inactive or inconclusive.

Ferritin light chain (Equus caballus), sequence (P02791 2-175 limits assumed): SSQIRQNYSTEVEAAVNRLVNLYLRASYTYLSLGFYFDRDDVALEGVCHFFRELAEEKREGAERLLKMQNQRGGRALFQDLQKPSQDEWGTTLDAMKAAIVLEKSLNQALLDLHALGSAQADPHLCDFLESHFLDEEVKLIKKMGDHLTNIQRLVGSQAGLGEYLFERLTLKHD
DNA repair nuclease/redox regulator APEX1 (Homo sapiens), sequence (P27695 whole entry, looked up): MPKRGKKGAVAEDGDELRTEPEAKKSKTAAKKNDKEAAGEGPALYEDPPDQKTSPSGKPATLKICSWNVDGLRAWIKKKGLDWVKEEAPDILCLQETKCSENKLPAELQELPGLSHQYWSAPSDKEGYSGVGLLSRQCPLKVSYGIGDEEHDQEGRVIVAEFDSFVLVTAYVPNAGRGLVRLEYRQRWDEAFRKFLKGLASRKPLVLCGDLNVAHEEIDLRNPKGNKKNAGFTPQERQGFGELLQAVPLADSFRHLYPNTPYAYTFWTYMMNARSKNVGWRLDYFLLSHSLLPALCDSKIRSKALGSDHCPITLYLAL

`NCCCNCCCCNCCCN`: the result in assay [1] and in assay [2] was inactive. Moreover, the activity change, negative = inhibition in assay [3] was 1.21% (inactive). Moreover, the max response in assay [3] (setting [18]) is 9.8%; in assay [3] (setting [19]) it was 13.5%. Moreover, the Potency entry in assay [4], in [5], in assay [6], in assay [7], in assay [8] and in [9] was “inactive” each time. Also, the Potency entry in assay [10], in [11], in assay [12] and in [13] was “inactive” each time.

As to `O=c1[nH]c(=O)c2nc3ccccc3nc2[nH]1`, the molecule was called inactive in [1] and in assay [2]. The activity change, negative = inhibition in assay [3] was -0.305% (inactive). Moreover, the max response in assay [3] (setting [18]) was -11.1%; in [3] (setting [19]), -9.17%. Besides, the Potency entry in assay [6], in assay [9], in assay [10], in [11] and in [12] was “inactive” in each case.

As for `N[C@H](C(=O)O)[C@H](O)C(=O)O`, the call in assay [1] and in assay [2] was inactive. Further, the Potency result in assay [14], in assay [4], in assay [15], in assay [5], in assay [6] and in assay [7] was “inactive” throughout. In addition, the Potency entry in assay [8], in assay [9], in [16], in assay [10] and in [12] was “inactive” each time.

`NC(N)=[N+]1CCc2ccccc2C1`: the call in [1] and in assay [2] was inactive. Besides, the activity change, negative = inhibition in assay [3] is 1.3% (inactive). For the same molecule, the values for the max response in assay [3] (setting [18]) and in [3] (setting [19]) were 6.74% and -12.8%, respectively. The Potency result in [4], in assay [15], in assay [5], in [6], in assay [7] and in assay [8] was “inactive” in each case. Also, the Potency result in assay [9], in [16], in assay [10], in assay [11] and in [13] was “inactive” in each case.

Take `COc1ccccc1N1CCN(CCCNc2c(C)c(=O)n(C)c(=O)n2C)CC1`: the molecule was classed as inactive in assay [1] and in assay [2]. Moreover, in [3], the activity change, negative = inhibition is -0.317% (inactive). Also, the max response in assay [3] (setting [18]) is 38.5%; in [3] (setting [19]) it was 37.3%. Further, the Potency result in assay [4], in assay [5], in assay [9], in assay [11], in assay [12] and in assay [13] was “inactive” throughout. For the same molecule, the Potency in assay [7] and in assay [16] was 8.91 µM (active) in each case.

As for `N=C(N)SCCN`, the molecule was classed as inactive in assay [1], in assay [2] and in [17]. The activity change, negative = inhibition in [3] was 1.32% (inactive) and 3.68% (inactive). The max response in assay [3] (setting [18]) was 9.1% and -2.48%; in assay [3] (setting [19]) it was 12% and 0.318%. Also, the Potency entry in assay [4], in assay [9] and in assay [12] was “inactive” each time.

In the case of `CC(N)(Cc1ccc(O)cc1)C(=O)O` (configuration not stated), the call in assay [2] and in assay [17] was inactive. The Potency entry in [14], in [4], in assay [15], in assay [5], in assay [6] and in [7] was “inactive” throughout. Also, the Potency entry in [8], in [9], in assay [16], in assay [10], in [11] and in assay [13] was “inactive” in each case. Also, in [12], the Potency was 11.2 µM (active).

For `N[C@H](C(=O)O)[C@H]1C[C@@H]1C(=O)O`, in assay [2], the result was inactive. Further, the Potency in assay [14] was 39.8 µM (active). Also, the Potency result in [4], in [15], in assay [5], in assay [6], in assay [7] and in assay [8] was “inactive” throughout. Besides, the Potency result in assay [9], in assay [16], in assay [10], in assay [11], in [12] and in assay [13] was “inactive” throughout.

Turning to `CCN(c1nc(N)c(C(=O)N=C(N)N)nc1Cl)C(C)C`, the molecule was classed as inactive in assay [1] and in assay [2]. Further, the Potency result in assay [14], in assay [4], in assay [15], in assay [9] and in [12] was “inactive” each time. Also, the Potency in assay [5] is 11.2 µM (active); in [6] it was 7.94 µM (active); in [7], 10 µM (active); in [8] it was 11.2 µM (active); in assay [16] it was 7.94 µM (active); in assay [10], 11.2 µM (active).

In the case of `O=C(O)C1=CC(=C(c2ccc(O)c(C(=O)O)c2)c2ccc(O)c(C(=O)O)c2)C=CC1=O`, the result in assay [1] and in assay [2] was inactive. The activity change, negative = inhibition in assay [3] was 3.23% (inactive) and 0.986% (inactive). The max response in [3] (setting [18]) was 16.1% and 56.8%; in [3] (setting [19]), 22% and 58.3%. Besides, the Potency entry in assay [4], in assay [9] and in assay [11] was “inactive” each time. Further, the Potency in [15] was 0.708 µM (active).
